{"source": "PubChem BioAssay AID1159580", "about": "(chemical genetic matrix, 2015)", "assay": "chemical genetic growth profiling, strain panel (AID 1159580);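 further: tested at 20 µM; growth read once vehicle control cultures reached saturation at 30 °C; 1 = growth at the plate median or of vehicle wells; lower values mean less growth of the strain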", "details": "growth OD", "key": {"[1]": {"details": "S. cerevisiae deletion strains, locus YAL013W, strain DEP1, active compounds read low"}, "[2]": {"details": "S. cerevisiae deletion strains, locus YGR078C, strain PAC10, active compounds read low"}, "[3]": {"details": "S. cerevisiae deletion strains, locus YMR263W, strain SAP30, active compounds read low"}, "[4]": {"details": "S. cerevisiae deletion strains, locus YMR307W, strain GAS1, active compounds read low"}, "[5]": {"details": "S. cerevisiae deletion strains, locus YNL153C, strain GIM3, active compounds read low"}, "[6]": {"details": "S. cerevisiae deletion strains, locus YBR229C, strain ROT2, active compounds read low"}, "[7]": {"details": "S. cerevisiae deletion strains, locus YDL101C, strain DUN1, active compounds read low"}, "[8]": {"details": "S. cerevisiae deletion strains, locus YDR150W, strain NUM1, active compounds read low"}, "[9]": {"details": "S. cerevisiae deletion strains, locus YEL061C, strain CIN8, active compounds read low"}, "[10]": {"details": "S. cerevisiae deletion strains, locus YHR030C, strain SLT2, active compounds read low"}, "[11]": {"details": "S. cerevisiae deletion strains, locus YHR087W, strain rtc3, active compounds read low"}, "[12]": {"details": "S. cerevisiae deletion strains, locus YJR043C, strain POL32, active compounds read low"}, "[13]": {"details": "S. cerevisiae deletion strains, locus YJR075W, strain HOC1, active compounds read low"}, "[14]": {"details": "S. cerevisiae deletion strains, locus YLR039C, strain RIC1, active compounds read low"}, "[15]": {"details": "S. cerevisiae deletion strains, locus YLR058C, strain SHM2 (second series), active compounds read low"}, "[16]": {"details": "S. cerevisiae deletion strains, locus YLR085C, strain ARP6, active compounds read low"}, "[17]": {"details": "S. cerevisiae deletion strains, locus YLR262C, strain YPT6, active compounds read low"}, "[18]": {"details": "S. cerevisiae deletion strains, locus YML094W, strain GIM5, active compounds read low"}, "[19]": {"details": "S. cerevisiae deletion strains, locus YMR219W, strain ESC1, active compounds read low"}, "[20]": {"details": "S. cerevisiae deletion strains, locus YNL298W, strain CLA4 (second series), active compounds read low"}, "[21]": {"details": "S. cerevisiae deletion strains, locus YNL322C, strain KRE1, active compounds read low"}, "[22]": {"details": "S. cerevisiae deletion strains, locus YNR030W, strain Alg12, active compounds read low"}, "[23]": {"details": "S. cerevisiae deletion strains, locus YPL055C, strain LGE1, active compounds read low"}, "[24]": {"details": "S. cerevisiae deletion strains, locus YPL241C, strain CIN2, active compounds read low"}, "[25]": {"details": "S. cerevisiae deletion strains, locus YPR135W, strain CTF4, active compounds read low"}, "[26]": {"details": "S. cerevisiae deletion strains, locus YHR079C, strain IRE1, active compounds read low"}, "[27]": {"details": "S. cerevisiae deletion strains, locus YJL095W, strain BCK1, active compounds read low"}, "[28]": {"details": "S. cerevisiae deletion strains, locus YJR066W, strain TOR1, active compounds read low"}, "[29]": {"details": "S. cerevisiae deletion strains, locus YLR113W, strain HOG1, active compounds read low"}, "[30]": {"details": "S. cerevisiae deletion strains, locus YNL183C, strain NPR1, active compounds read low"}, "[31]": {"details": "S. cerevisiae deletion strains, locus YOR231W, strain MKK1, active compounds read low"}, "[32]": {"details": "S. cerevisiae deletion strains, locus YPL256C, strain CLN2, active compounds read low"}}, "note": "The whole screen tested about 5,500 compounds, of which about 2,000 (36%) were called active. Roughly 18% stayed inconclusive and do not appear here. The list shows a part of the results. Unmarked numbers belong to inactive results. No stated cut-off is given here; in the data, active means normalized growth mostly below about 0.91 (no sharp cut-off); inconclusive means no clear call, values can overlap the other calls; inactive means mostly above about 0.92.", "data": [{"smiles": "Nc1nc(Cl)nc2c1ncn2[C@@H]1O[C@H](CO)[C@H](O)C1O", "note": "(stereo partly drawn)", "values": [{"measurement": "normalized growth", "setting": "[1]", "result": 1.01}, {"measurement": "normalized growth", "setting": "S. cerevisiae deletion strains, locus YAL040C, strain CLN3, active compounds read low", "result": 1.02}, {"measurement": "normalized growth", "setting": "S. cerevisiae deletion strains, locus YER002W, strain NOP16, active compounds read low", "result": 0.991}, {"measurement": "normalized growth", "setting": "[2]", "result": 1.01}, {"measurement": "normalized growth", "setting": "[3]", "result": 1.01}, {"measurement": "normalized growth", "setting": "[4]", "result": 1}, {"measurement": "normalized growth", "setting": "[5]", "result": 1.04}, {"measurement": "normalized growth", "setting": "S. cerevisiae deletion strains, locus YNL175C, strain NOP13, active compounds read low", "result": 0.996}, {"measurement": "normalized growth", "setting": "S. cerevisiae deletion strains, locus YNL197C, strain WHI3, active compounds read low", "result": 0.979}, {"measurement": "normalized growth", "setting": "S. cerevisiae deletion strains, locus YNL224C, strain SQS1, active compounds read low", "result": 1}, {"measurement": "normalized growth", "setting": "S. cerevisiae deletion strains, locus YOR083W, strain WHI5 (second series), active compounds read low", "result": 1.02}]}, {"smiles": "FC(F)(F)Oc1ccc(-c2noc(CSc3ccc(Br)cc3)n2)cc1", "values": [{"measurement": "normalized growth", "setting": "[1]", "result": 1.02}, {"measurement": "normalized growth", "setting": "[6]", "result": 1.01}, {"measurement": "normalized growth", "setting": "[7]", "result": 0.967}, {"measurement": "normalized growth", "setting": "S. cerevisiae deletion strains, locus YDL134C, strain PPH21, active compounds read low", "result": 0.999}, {"measurement": "normalized growth", "setting": "[8]", "result": 1}, {"measurement": "normalized growth", "setting": "[9]", "result": 0.974}, {"measurement": "normalized growth", "setting": "[2]", "result": 1}, {"measurement": "normalized growth", "setting": "[10]", "result": "0.69 (active)"}, {"measurement": "normalized growth", "setting": "[11]", "result": 1.01}, {"measurement": "normalized growth", "setting": "[12]", "result": 0.992}, {"measurement": "normalized growth", "setting": "[13]", "result": 0.978}, {"measurement": "normalized growth", "setting": "S. cerevisiae deletion strains, locus YKL190W, strain CNB1, active compounds read low", "result": 0.989}, {"measurement": "normalized growth", "setting": "[14]", "result": 1.05}, {"measurement": "normalized growth", "setting": "[15]", "result": 0.997}, {"measurement": "normalized growth", "setting": "[16]", "result": 0.905}, {"measurement": "normalized growth", "setting": "[17]", "result": 1}, {"measurement": "normalized growth", "setting": "[18]", "result": 0.99}, {"measurement": "normalized growth", "setting": "[19]", "result": 1}, {"measurement": "normalized growth", "setting": "[3]", "result": 0.997}, {"measurement": "normalized growth", "setting": "[4]", "result": 0.75}, {"measurement": "normalized growth", "setting": "[5]", "result": 1}, {"measurement": "normalized growth", "setting": "[20]", "result": 0.969}, {"measurement": "normalized growth", "setting": "[21]", "result": 0.996}, {"measurement": "normalized growth", "setting": "[22]", "result": 0.958}, {"measurement": "normalized growth", "setting": "[23]", "result": 1.04}, {"measurement": "normalized growth", "setting": "[24]", "result": 0.966}, {"measurement": "normalized growth", "setting": "[25]", "result": 1.1}, {"measurement": "normalized growth", "setting": "S. cerevisiae strains, strain wild type, active compounds read low", "result": 0.985}]}, {"smiles": "CC(=O)OCC1=C(C(=O)O)N2C(=O)[C@@H](N)C2SC1", "note": "(stereo partly drawn)", "values": [{"measurement": "normalized growth", "setting": "[10]", "result": 1.06}, {"measurement": "normalized growth", "setting": "[26]", "result": 1.07}, {"measurement": "normalized growth", "setting": "[27]", "result": 1.07}, {"measurement": "normalized growth", "setting": "[28]", "result": 0.976}, {"measurement": "normalized growth", "setting": "[29]", "result": 1.05}, {"measurement": "normalized growth", "setting": "[30]", "result": 0.983}, {"measurement": "normalized growth", "setting": "[31]", "result": 1.07}, {"measurement": "normalized growth", "setting": "[32]", "result": 1.07}]}, {"smiles": "C[C@H]1CC2C3CCC4=CC(=O)C=C[C@]4(C)[C@@]3(F)[C@@H](O)C[C@]2(C)[C@@]1(O)C(=O)COP(=O)(O)O", "note": "(stereo partly drawn)", "values": [{"measurement": "normalized growth", "setting": "[10]", "result": 1.07}, {"measurement": "normalized growth", "setting": "[26]", "result": 1.08}, {"measurement": "normalized growth", "setting": "[27]", "result": 1.03}, {"measurement": "normalized growth", "setting": "[28]", "result": 0.971}, {"measurement": "normalized growth", "setting": "[29]", "result": 1.03}, {"measurement": "normalized growth", "setting": "[30]", "result": 0.983}, {"measurement": "normalized growth", "setting": "[31]", "result": 1.08}, {"measurement": "normalized growth", "setting": "[32]", "result": 1.09}]}, {"smiles": "O=C(CSc1ccc(C(F)(F)F)cn1)N1CCc2c([nH]c3ccccc23)C1C(F)(F)F", "note": "(stereo not drawn)", "values": [{"measurement": "normalized growth", "setting": "[1]", "result": 1}, {"measurement": "normalized growth", "setting": "[6]", "result": 0.995}, {"measurement": "normalized growth", "setting": "S. cerevisiae deletion strains, locus YCL061C, strain MRC1, active compounds read low", "result": 1.01}, {"measurement": "normalized growth", "setting": "[7]", "result": 1}, {"measurement": "normalized growth", "setting": "[8]", "result": 1.02}, {"measurement": "normalized growth", "setting": "[9]", "result": 0.959}, {"measurement": "normalized growth", "setting": "[2]", "result": 0.984}, {"measurement": "normalized growth", "setting": "[10]", "result": 1.01}, {"measurement": "normalized growth", "setting": "[11]", "result": 0.974}, {"measurement": "normalized growth", "setting": "S. cerevisiae deletion strains, locus YJL187C, strain SWE1, active compounds read low", "result": 1.02}, {"measurement": "normalized growth", "setting": "[12]", "result": 1.01}, {"measurement": "normalized growth", "setting": "[13]", "result": 0.965}, {"measurement": "normalized growth", "setting": "[14]", "result": 0.999}, {"measurement": "normalized growth", "setting": "[15]", "result": 1.01}, {"measurement": "normalized growth", "setting": "[16]", "result": 1}, {"measurement": "normalized growth", "setting": "[17]", "result": 0.982}, {"measurement": "normalized growth", "setting": "[18]", "result": 0.997}, {"measurement": "normalized growth", "setting": "[19]", "result": 1.01}, {"measurement": "normalized growth", "setting": "[3]", "result": 1.01}, {"measurement": "normalized growth", "setting": "[4]", "result": 0.935}, {"measurement": "normalized growth", "setting": "[5]", "result": 0.998}, {"measurement": "normalized growth", "setting": "[20]", "result": 1.01}, {"measurement": "normalized growth", "setting": "[21]", "result": 0.991}, {"measurement": "normalized growth", "setting": "[22]", "result": 0.916}, {"measurement": "normalized growth", "setting": "S. cerevisiae deletion strains, locus YOL006C, strain TOP1, active compounds read low", "result": 1.08}, {"measurement": "normalized growth", "setting": "[23]", "result": 0.954}, {"measurement": "normalized growth", "setting": "[24]", "result": 0.936}, {"measurement": "normalized growth", "setting": "[25]", "result": 0.907}]}]}
